Screens: PubChem BioAssay, National Center for Advancing Translational Sciences (NCATS)
Sampled rows, rich in hits. Any-hit rate of the full collection: about 4.3%.
uPA generation: inhibitors of cell surface uPA generation | cell surface uPA generation assay, qHTS | Potency, µM (highest dose often 38.3 µM), for inactives: top-dose activity change, negative = inhibition, hits mostly inhibitors | 0.31% of 330,000 active | AID 540303; active = well fitted inhibition curve with a large enough effect; inconclusive = small, poorly fitted or top-dose-only effect; inactive = no such curve, though single readings can be large or run the other way; tested in mouse RAW 264.7 cells; note: potency is the fitted concentration of half-maximal effect; % is set by controls: 0 for no effect and ±100 for the full control effect; nearly all actives have a fitted effect of over 55% in size
MCF10A rerep: inducers of DNA re-replication in MCF 10A breast cells. MCF 10A DNA re-replication, Hoechst nuclear intensity, 48 h. Potency, µM (highest dose often 46.1 µM), for the others: at the highest dose activity, positive = re-replication, most hits filed as activators. 2.9% of 350,000 active; note: potency is the fitted concentration of half-maximal effect; % of control where 0% means no effect; nearly all actives have a fitted effect of over 50% in size
Giardia kill: kills Giardia lamblia. Giardia lamblia trophozoite viability. activity change, % at 7.66 µM, hits read low. 0.15% of 340,000 active; in the data active = activity change below about -80%; inconclusive = between about -30% and that limit;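 note: parasites exposed to compound for two days anaerobically before the ATP read; % is set by controls: 0 for no effect and ±100 for the full control effect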
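Luminescence from cellular ATP indicates surviving trophozoites (100 cells/well) following 48 hrs anaerobic compound treatment at 37 deg C; signal develops 15-30 min at room temperature.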
SW480 rerep: DNA re-replication induction in SW480 cells; SW480 DNA re-replication, Hoechst DNA content imaging, 48 h; AID 624297; Potency, µM (doses to about 46.1 µM), inactives show at the highest dose re-replication activation, actives largely listed as activators; 1.8% of 340,000 active; note: potency is the fitted concentration of half-maximal effect; % of control where 0% means no effect; nearly all actives have a fitted effect of over 55% in size
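Image-based read-out: total Hoechst fluorescence of nuclei (405 nm excitation, 500-530 nm emission), with hits raising the fraction of high-intensity nuclei. SW480 colon cells incubated 48 hr with compounds at 37 C.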
An asterisk follows results filed as active; ? = inconclusive; / = not tested or not shown; ! = a repeat was not active; [ ] = another dose, or the depositor's remark. Unless noted, calls come from the whole dose curve; as a rule, active = well fitted activation curve with a large enough effect; inconclusive = small, poorly fitted or top-dose-only effect; inactive = no such curve, though single readings can be large or run the other way.

SMILES | uPA generation | MCF10A rerep | Giardia kill | SW480 rerep
COc1ccc(-c2ccc3c(N)c(C(=O)Nc4cccc(C)c4)sc3n2)cc1 | / | / | -4 | /
COc1ccc(OC(=O)C(C)N2C(=O)c3ccccc3C2=O)cc1 (stereo unspecified) | -7% | 0% | 23 | -5%
COc1ccc(C(=O)NCC(=O)OCC(=O)NC2CCCCCC2)cc1 | -4% | -12% | -2 | -5%
c1ccc2cc(CSCc3nc4ccccc4[nH]3)ccc2c1 | -1% | 21µM* | -7 | -38%
O=C(O)c1ccccc1-c1c2cc(Br)c(=O)c(Br)c-2oc2c(Br)c(O)c(Br)cc12 | / | -10% | / | -6%
COC1CCC2(C)C(=CCC3C4CC(O)CC4(C)CCC32)C1 (stereo unspecified) | 0% | 12% | -17 | -2%
Cc1c(NC(=O)C(C)N2C(=O)NC3(CCC(C)CC3)C2=O)c(=O)n(-c2ccccc2)n1C (stereo unspecified) | 2% | ? | 14 | 0%
Nc1c(C(=O)Nc2ccc(Br)cc2)sc2nc(-c3ccco3)ccc12 | -1% | 5.2µM* | -11 | ?
O=C(CCl)Nc1ccc(N=Nc2ccccc2)cc1 | 14µM* | ? | 1 | 23µM*
C=C1CC2(CC(c3ccccc3)OC(c3ccccc3)C2)OC1=O (stereo unspecified) | -4% | 12µM* | 8 | ?
CCn1nc([N+](=O)[O-])c(C(C#N)c2nc3cc(C(F)(F)F)ccc3s2)c(Cl)c1=O (stereo unspecified) | / | 29% | -14 | 4.6µM*
CCOc1ccc(NS(=O)(=O)c2ccc(OCC)c3ncccc23)cc1 | / | ? | -2 | 21µM*
CC(NC(=O)c1c(O)c2ccccc2n(C)c1=O)c1ccccc1 (stereo unspecified) | 3% | 18% | 13 | 23µM*
COc1ccc(NC(=O)c2ccc([N+](=O)[O-])o2)cc1 | -10% | 16µM* | -95* | 2.6µM*
Cc1nc(C(=O)Nc2ccccc2)sc1C1(C)CC(c2cccnc2)=NO1 (stereo unspecified) | 13% | -1% | 17 | 1%
CC(=O)Nc1ccc(-c2cn3cc(C)ccc3n2)cc1 | 4.5µM* | 2% | ? | 2%
CCCCCCN(C(=O)CCCN1C(=O)NC(c2ccc([N+](=O)[O-])cc2)C(C(=O)OCc2ccccc2)=C1C)C(C)C(=O)NCCCC (stereo unspecified) | ? | -14% | -3 | 11%
COc1ccc(Br)cc1/C(C)=N/NC1=NCCN1 | -10% | ? | -10 | -3%
COc1cc(Cl)cc(CN2CCC(CCC(=O)NC3CC3)CC2)c1OC | 5% | 5% | -19 | ?
CCOc1ccc(NC(=S)Nc2ccc3nsnc3c2)cc1 | 1% | ? | -26 | 21µM*
COc1cccc(CNc2ncnc3ccc(-c4c(C)noc4C)cc23)c1 | -5% | ? | ? | -22%
Cc1ccc(OCC(=O)N/N=C/C=C/c2ccco2)c(Br)c1 | -5% | ? | -17 | 16µM*
N#CCC(=O)N/N=C/c1c2ccccc2cc2ccccc12 | -29% | 18µM* | -27 | ?
COc1ccc(OC)c(N=c2oc3cc(O)ccc3cc2C(N)=O)c1 | 0% | 16µM* | 7 | 18µM*
COc1ccc(C(NC(=O)c2ccco2)c2ccc(OC)c(OC)c2)cc1 (stereo unspecified) | 4% | 26% | -2 | 0%
SMILES | uPA generation | MCF10A rerep | Giardia kill | SW480 rerep
COc1ccc(NC(=O)c2nc(C)c(C3(C)CC(c4ccccc4)=NO3)s2)cc1 (stereo unspecified) | ? | 3.7µM* | -29 | 4.6µM*
O=c1c2c3nc4ccccc4nc3n(/N=C/c3ccccn3)c2ncn1-c1ccccc1 | 6% | 3.3µM* | 5 | 23µM*
COC(=O)C1C(=O)c2c([nH]c(C(=O)OCC3CCCO3)c2C)CC1C (stereo unspecified) | 13µM* | 6% | -17 | 0%
COc1ccc(-c2cc3nc(C)cc(-c4ccc(OC)cc4)n3n2)cc1 | 31% | 12µM* | 19 | ?
COc1ccc(C)c2sc(N(CCCN(C)C)C(=O)c3ccc(S(=O)(=O)N4CCc5ccccc5C4)cc3)nc12 | -13% | 16µM* | 0 | ?
O=C(NCCc1nc2ccccc2n1CCCOc1ccc2ccccc2c1)C1CCCCC1 | / | / | 6 | /
Cn1cc(C(=O)c2ccc(Cl)cc2Cl)cc1C(=O)N/N=C(\N)COc1ccc(Cl)cc1Cl | -13% | ? | -12 | 9.2µM*
Cc1nnc(SCC(=O)NC2CCS(=O)(=O)C2)n1Cc1ccccc1 (stereo unspecified) | 4% | -12% | -19 | 1%
COc1ccc(-c2cc(-c3ccc(O)cc3)nc(N)c2C#N)cc1 | ? | ? | -12 | 22%
CC(=O)Oc1ccc(C2=NN(c3ccccc3)C(c3ccccc3)C2)cc1 (stereo unspecified) | ? | 5.8µM* | -6 | 18µM*
N#Cc1cc2c(nc1SCC(=O)Nc1sc3c(c1C#N)CCC3)CCCCC2 | / | 0.82µM* | -6 | 18µM*
CC(CN1CCOCC1)OC(=O)c1ccc(Br)cc1 (stereo unspecified) | -2% | ? | 7 | ?
COc1ccc2nc(NC(=O)c3ccccc3[N+](=O)[O-])sc2c1 | -9% | -4% | 4 | 8%
COc1cc(/C=C/C(=O)CC(=O)/C=C/c2ccc(O)c(OC)c2)ccc1O | ? | 26µM*! | 49 | 12µM*!
Cc1ccc(Sc2c(C=O)c3ccccc3n2C)cc1 | -2% | ? | 0 | 15µM*
Cc1noc(C)c1COc1ccccc1C(=O)NC(C)CCc1ccccc1 (stereo unspecified) | 5% | -1% | -11 | 4.1µM*
Cc1cc(C)cc(N2C(=O)C=CC2=O)c1 | -19% | 6.5µM* | -21 | 16µM*
COc1ccc(C2CC(c3ccccc3O)=NN2c2ccccc2)cc1 (stereo unspecified) | 1% | 16µM* | 12 | 18µM*
CCOC(=O)c1c(C)n(C)c2ccc(OCC(O)Cn3nc(C)c(Br)c3C)cc12 (stereo unspecified) | -6% | 15µM* | 8 | 9%
COc1ccccc1NC(=S)NCCSc1ccc(Cl)cc1 | -3% | 4% | 2 | ?
CCOC(=O)CSc1nnc(Cn2nnc3ccccc32)n1-c1ccc(F)cc1 | 2% | -2% | -5 | -6%
Cn1c(=O)c(/C=C/c2ccc(F)cc2)nc2ccccc21 | 2% | ? | -9 | 12µM*
CC(=O)Nc1ccc(SCC(c2ccccc2)N2CCN(C)CCC2=O)cc1 (stereo unspecified) | / | / | -19 | /
CCN1c2ccccc2NC2C1C(C(C)=O)C(=O)N2c1ccc(Cl)cc1 (stereo unspecified) | -19% | 2.9µM* | 6 | 4.6µM*
CCN1CCN(S(=O)(=O)c2ccc(Cl)c(C(=O)N(C)Cc3ccc(C(C)(C)C)cc3)c2)CC1 | ? | 23% | -16 | -4%
Cn1cc(/C=C(\C#N)C(=O)Nc2cccc([N+](=O)[O-])c2)c2ccccc21 | 14% | 9.2µM* | -5 | ?
CC1=CC(C)(C)Nc2ccc(OC(=O)c3cccnc3)cc21 | 5% | 2.6µM* | 13 | 3.7µM*
